# Measurements published in PubChem BioAssay (NCI).
# Compounds without any hit were thinned out: in the full panel of roughly 83,000, 20% have a hit.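 48-hour exposure, single concentration, 96-well plates; percent growth endpoint where 0 means no net growth. Active: below 10.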 Values without a mark were called inactive. The source made the active and inactive calls.
# Tested on: NCI-H460 lung
# Assay: NCI-60 one-dose screen, 48 h (100 = growth as untreated, 0 = no growth, -100 = all killed)
# Settings: 10 µM
row,Compound,growth
1,COc1ccc(N=Nc2cc(OC)c(OC)c(OC)c2)cc1,87.5%
2,COc1cc2cc(Oc3ccc(NC(=O)Nc4ccc(Cl)c(C(F)(F)F)c4)cc3)c(C)nc2cc1OC,-19.8% (active)
3,COc1cccc(-c2nc3sccn3c2-c2cccc(S(C)(=O)=O)c2)c1,106%
4,COc1cc(-c2nn(-c3cccc(NC(=O)CCN4CCN(Cc5ccccc5)CC4)c3)cc2-c2ccncc2)ccc1Cl,1.48% (active)
5,O=C(O)c1cc([N+](=O)[O-])ccc1Oc1ccccc1,105%
6,CCN(CC)CCCC(C)N=C(C1=C(C(=NC(C)CCCN(CC)CC)c2cccc(OC)c2)C(=O)NC1=O)c1cccc(OC)c1 (centres undefined),-47.1% (active)
7,O=[N+]([O-])c1cc(Cl)cc(Cl)c1O,105%
8,O=C(CN1CCN(C(=O)c2ccccc2)CC1)Nc1ccccc1SCc1ccccc1,96.8%
9,CC(=O)Oc1cc(OC(C)=O)c2ccccc2c1OC(C)=O,86.6%
10,CCOC(=O)c1cc(C(=O)c2ccc(F)cc2F)n2ccccc12,97.5%
11,CN1CCN(CCCn2c(=O)c3sc4ncccc4c3n3nnc(-c4ccccc4)c23)CC1,-77.1% (active)
12,O=C(CCl)Nc1ccc(Cc2ccc(NC(=O)CCl)cc2)cc1,-29.3% (active)
13,COc1cc(/C=C2\CCCC3=C2N=C2SC(C)=CN2C3c2cc(OC)c(OC)c(OC)c2)cc(OC)c1OC (centres undefined),1.37% (active)
14,Oc1cccc(-c2nc3sccn3c2-c2ccncn2)c1,97.8%

# Tested on: HOP-92 NSCLC
# Assay: as above
# Settings: 10 µM
row,Compound,growth
1,NS(=O)(=O)Oc1ccc(-c2ccc3sccc3c2)cc1,104%
2,C=C(C)[C@@H]1CC[C@]2(COCCC#N)CC[C@]3(C)[C@H](CC[C@@H]4[C@@]5(C)Cc6c([nH]c7ccccc67)C(C)(C)[C@@H]5CC[C@]43C)[C@@H]12,107%
3,O=S(=O)(Oc1ccc(-c2ccc3sccc3c2)cc1)c1ccc(F)cc1,105%
4,Cc1nn(-c2ccccc2)c2nc(Cl)c(C=O)c(-c3ccccc3)c12,65.7%
5,Cc1ccc(S(=O)(=O)N/N=C2\CCCc3ccccc32)cc1,99.5%
6,COc1ccc(-c2cc(-c3ccc(OC)c(OC)c3)nc(SCCCC(=O)NO)n2)cc1,-28.6% (active)
7,CC(C)C[C@H](NC(=O)Cn1cccc(CNC(=O)c2ccccc2)c1=O)B(O)O,-11.3% (active)
8,CC[C@@H](C(=O)[C@@H](C)[C@@H](O)[C@H](C)[C@@H]1O[C@@H]([C@@H](CC)C(=O)O)CC[C@@H]1C)C1O[C@]2(C=CC(=O)[C@]3(CC[C@@](C)([C@H]4CC[C@](O)(CC)[C@H](C)O4)O3)O2)[C@H](C)C[C@@H]1C (some centres undefined),73.5%
9,CCOC(=O)/C(=C(\C)N)C1CC(=O)NC1=O (centres undefined),112%
10,COc1cc(-c2nn(-c3cccc(NC(=O)CCNc4ccc(N5CCOCC5)cc4)c3)cc2-c2ccncc2)ccc1Cl,-6.34% (active)
11,CC(=O)N[C@H](C(=O)N[C@@H](CCCNC(=N)N)C(=O)N[C@@H](CCCCN)C(=O)N[C@@H](CCCNC(=N)N)C(=O)N[C@]1(C)CCCCCC/C=C\CCC[C@@](C)(C(=O)N[C@@H](CCCNC(=N)N)C(=O)N[C@@H](CCC(=O)O)C(=O)N[C@@H](CC(C)C)C(=O)N[C@H](C(=O)N[C@@H](CCC(=O)O)C(N)=O)C(C)C)NC(=O)[C@H](CCC(N)=O)NC(=O)[C@H](CC(C)C)NC(=O)[C@H](CC(C)C)NC(=O)[C@H](CCCNC(=N)N)NC(=O)[C@H](CCCNC(=N)N)NC(=O)[C@H](CC(C)C)NC1=O)C(C)C,-63.6% (active)
12,O=C1c2ccccc2C(=O)c2c1ccc1c(=O)n(-c3ccccc3C(F)(F)F)nnc21,37.1%
13,Cc1c(Cl)cccc1NC(=O)CCCl,103%
14,COc1cc(-c2csc(NC(=O)Nc3cc(C(F)(F)F)cc(C(F)(F)F)c3)n2)cc(OC)c1OC,-25.9% (active)
15,Nc1ccn(Cc2nnc(CCC(=O)c3nc4ccccc4[nH]3)o2)c(=O)n1,66.1%
16,O=C1C=C(Nc2cccc(Br)c2)c2ccccc2C1=O,39.1%
17,COc1cccc(N=Nc2cccc(OC)c2)c1,84%
18,C=CCN(CC=C)C(=O)[C@H](CC)[C@@H]1CC[C@@H](C)[C@@H]([C@H](C)[C@@H](O)[C@@H](C)C(=O)[C@H](CC)C2O[C@]3(C=C[C@@H](O)[C@]4(CC[C@@](C)([C@H]5CC[C@](O)(CC)[C@H](C)O5)O4)O3)[C@H](C)C[C@@H]2C)O1 (some centres undefined),-23.9% (active)
19,O=C1/C=C/[C@@H](O)[C@@H]2C[C@@H](O)C[C@H]2/C=C/CCC[C@@H](C(F)(F)F)O1,99.4%
20,CC[C@@H](C(=O)[C@@H](C)[C@@H](O)[C@H](C)[C@@H]1O[C@@H]([C@@H](CC)C(=O)N(CC)CC)CC[C@@H]1C)C1O[C@]2(C=CC(=O)[C@]3(CC[C@@](C)([C@H]4CC[C@](O)(CC)[C@H](C)O4)O3)O2)[C@H](C)C[C@@H]1C (some centres undefined),-17.2% (active)

row,Compound,growth
1,O=S(=O)(O)c1ccc(Cl)cc1,117%
2,CCN(CC)CCOc1cccc2c1C(=O)c1ccccc1C2=O,71.2%
3,CC[C@@H]1NC(=O)[C@H]([C@H](O)[C@H](C)C/C=C/c2ccc(CN3C(=O)CCCC3=O)cc2)N(C)C(=O)[C@H](C(C)C)N(C)C(=O)[C@H](CC(C)C)N(C)C(=O)[C@H](CC(C)C)N(C)C(=O)[C@@H](C)NC(=O)[C@H](C)NC(=O)[C@H](CC(C)C)N(C)C(=O)[C@H](C(C)C)NC(=O)[C@H](CC(C)C)N(C)C(=O)CN(C)C1=O,53.3%
4,O=C(Nc1ccc(NS(=O)(=O)c2ccc(F)cc2)cc1)C12CC3CC(CC(C3)C1)C2,106%
5,C/C(=N\O)c1ccc(NC(=O)CSc2nnc(-c3ccccc3)n2-c2ccccc2)cc1,30.1%
6,CC(=O)Nc1ccc2c(c1)C(=O)c1cccc(C(=O)O)c1-2,96.6%
7,COc1ccc(N=Nc2cc(OC)c(OC)c(OC)c2)cc1,79.4%
8,COc1cc2cc(Oc3ccc(NC(=O)Nc4ccc(Cl)c(C(F)(F)F)c4)cc3)c(C)nc2cc1OC,-22.3% (active)
9,COc1cccc(-c2nc3sccn3c2-c2cccc(S(C)(=O)=O)c2)c1,87.3%
10,COc1cc(-c2nn(-c3cccc(NC(=O)CCN4CCN(Cc5ccccc5)CC4)c3)cc2-c2ccncc2)ccc1Cl,-0.56% (active)
11,O=C(O)c1cc([N+](=O)[O-])ccc1Oc1ccccc1,65.8%
12,CCN(CC)CCCC(C)N=C(C1=C(C(=NC(C)CCCN(CC)CC)c2cccc(OC)c2)C(=O)NC1=O)c1cccc(OC)c1 (centres undefined),-66.1% (active)
13,O=[N+]([O-])c1cc(Cl)cc(Cl)c1O,105%
14,O=C(CN1CCN(C(=O)c2ccccc2)CC1)Nc1ccccc1SCc1ccccc1,71.4%
15,CC(=O)Oc1cc(OC(C)=O)c2ccccc2c1OC(C)=O,107%
16,CCOC(=O)c1cc(C(=O)c2ccc(F)cc2F)n2ccccc12,47.1%
17,CN1CCN(CCCn2c(=O)c3sc4ncccc4c3n3nnc(-c4ccccc4)c23)CC1,48.9%
18,O=C(CCl)Nc1ccc(Cc2ccc(NC(=O)CCl)cc2)cc1,46.3%
19,COc1cc(/C=C2\CCCC3=C2N=C2SC(C)=CN2C3c2cc(OC)c(OC)c(OC)c2)cc(OC)c1OC (centres undefined),55.4%
20,Oc1cccc(-c2nc3sccn3c2-c2ccncn2)c1,82.6%
